Data as given in PubChem BioAssay (Tox21).
A number with no mark means an inactive call. The source made the active and inactive calls. Calls follow the shape of the full dose curve.

What follows are compounds tested against Thyrotropin-releasing hormone receptor (Homo sapiens) (UniProt P34981) (assay: qHTS assay to identify small molecule agonists of the thyrotropin-releasing hormone receptor (TRHR) signaling pathway (AID 1346891;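 as to activation: HEK293 cells expressing TRHR with calcium dye readout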)). Conditions: TRHR-HEK293 calcium fluorescence, agonist mode; series mostly up to 57.6 µM; activation: at the top concentration.
Thyrotropin-releasing hormone receptor (Homo sapiens), sequence (P34981 whole entry, looked up): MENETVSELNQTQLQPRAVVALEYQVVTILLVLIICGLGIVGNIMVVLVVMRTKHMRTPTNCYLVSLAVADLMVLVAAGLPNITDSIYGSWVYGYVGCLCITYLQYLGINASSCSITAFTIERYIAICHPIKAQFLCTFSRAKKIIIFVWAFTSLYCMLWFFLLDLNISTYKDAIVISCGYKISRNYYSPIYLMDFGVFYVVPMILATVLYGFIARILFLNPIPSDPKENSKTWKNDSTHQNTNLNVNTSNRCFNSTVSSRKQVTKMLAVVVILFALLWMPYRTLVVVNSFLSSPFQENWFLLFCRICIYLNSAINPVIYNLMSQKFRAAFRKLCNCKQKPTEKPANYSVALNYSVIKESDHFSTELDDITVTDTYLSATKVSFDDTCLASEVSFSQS
Excerpt: National Center for Advancing Translational Sciences [NCATS] NIH Chemical Genomics Center [NCGC] U.S. Environmental Protection Agency [EPA] National Institutes of Environmental Health Sciences [NIEHS] National Toxicology Program [NTP] Assay overview: Thyrotropin-releasing hormone (TRH) receptor (TRHR) is a G-protein-coupled receptor which binds the tripeptide thyrotropin releasing hormone. TRHR is found in the brain and, when bound by TRH, acts (through phospholipase C) to increase intracellular inositol trisphosphate. It plays a crucial role in the anterior pituitary where it controls the synthesis and secretion of thyroid stimulating hormone and prolactin. The TRHR-Hek293 assay is a cell-based assay, and it has the potential to screen G protein-coupled receptors. A compound/drug can either activate (agonist) or suppress (antagonist) GPCRs that can be monitored by levels of intracellular calcium. Using this assay, the Tox21 10K compound library was screened to identify potential TRHR agonists.
Assay Protocol Summary: The TRHR-Hek293 cells were dispensed at 1500cells/4uL/well in 1536-well black-clear bottom plates using a Multidrop dispenser. After the assay plates were incubated at a 37 C/5% CO2 incubator for 18 hours, 4 uL of Dye-Loading Solution was added to each well. The plates were incubated at 37 C for 2 hours. For agonist mode, 23 nL of compounds dissolved in DMSO, positive controls or DMSO only was transferred to the assay plate by a pin tool. The fluorescence intensity in the plates was measured using FDSS 7000EX kinetic plate reader for 3 min at 1 sec intervals. Each test compound was measured at 15 concentrations and in triplicates.
% is scaled to controls: 0 for no effect and ±100 for the full control effect; potency is read from the fitted curve at half-maximal effect.

SMILES | activation | Potency
CC(=O)CC(N)=O | 0.271% | –
Cc1ccc2nc(-c3ccc(N)cc3)sc2c1S(=O)(=O)O | 0.0811% [at 26.5 µM] | –
C/C(=C\c1ccc(C(=O)O)cc1)c1ccc2c(c1)C(C)(C)CCC2(C)C | 13.3% [at 26.5 µM] | –
CCn1c2ccccc2c2ccccc21 | 0.0696% | –
CCN(CC)c1ccc2c(c1)Oc1cc(N(CC)CC)ccc1C21OC(=O)c2ccccc21 | – | 15.1 µM (active)
CN(C/C=C/c1ccccc1)Cc1cccc2ccccc12 | -0.647% [at 26.5 µM] | –
CC(C)(C)c1cc(CCC(=O)OCCSCCOC(=O)CCc2cc(C(C)(C)C)c(O)c(C(C)(C)C)c2)cc(C(C)(C)C)c1O | 0.311% [at 26.5 µM] | –
CCOC(=O)C1=NN(c2ccc(Cl)cc2Cl)C(C)(C(=O)OCC)C1 (stereo not given) | 0.14% | –
Cn1ccnc1 | 0.174% | –
Cc1c(Cl)c(=O)oc2cc(O)ccc12 | 0.308% | –
CC(C)(C)C1=CC(=O)C(C(C)(C)C)=CC1=O | 10.4% [at 26.5 µM] | –
COc1cc2ncnc(Nc3cccc(Cl)c3)c2cc1OC | -0.271% [at 11.8 µM] | –
Oc1ccc2c(c1)CCC2 | 0.0689% | –
Cn1c(=O)[nH]c2ncn(C)c2c1=O | -0.0068% | –
CN(C[C@@H](CC[N+]12CCC(C3CCCCC3)(CC1)CC2)c1ccc(Cl)c(Cl)c1)C(=O)c1cc(C(F)(F)F)cc(C(F)(F)F)c1 | -0.0832% | –
c1ccc2cc3c4ccccc4c4ccccc4c3cc2c1 | 0.0735% | –
CCCCCCCCSCc1cc(C)c(O)c(CSCCCCCCCC)c1 | 0.084% | –
C=C1C(CCl)(CCl)C2(Cl)C(Cl)C(Cl)C1(Cl)C2(Cl)Cl (stereo not given) | 2.8% | –
c1ccc(-c2nc3ccccc3[nH]2)cc1 | 0.237% | –
O=C(CCN1CCC(c2ccccc2)C1)c1ccc2c(c1)OCCO2 (stereo not given) | 0.432% [at 26.5 µM] | –

SMILES | activation | Potency
Clc1nc(C(Cl)(Cl)Cl)c(Cl)c(Cl)c1Cl | -0.258% | –
CC(C=O)c1ccccc1 (stereo not given) | -0.182% | –
O=C(Nc1ccc([N+](=O)[O-])cc1)Nc1ccc([N+](=O)[O-])cc1 (tested in a mixture with another compound) | 0.0003% [at 26.5 µM] | –
CCOC=C(C(=O)OCC)C(=O)OCC | 0.0764% | –
Cc1cc(Br)ccc1NC(=O)CCl | -0.363% | –
O=C(NCc1ncc(C(F)(F)F)cc1Cl)c1c(Cl)cccc1Cl | -0.648% | –
C=C[Si](C)(C)Cl | 0.0082% [at 5.23 µM] | –
C=Cc1ccc(O)c(OC)c1 | -0.707% | –
O=C(Nc1ccccc1)c1cc(Cl)ccc1O | 6.55% | –
CC(=O)[C@]1(O)Cc2c(O)c3c(c(O)c2[C@@H](O[C@H]2C[C@H](N)[C@H](O)[C@H](C)O2)C1)C(=O)c1ccccc1C3=O | 13.1% [at 26.5 µM] | –
CC1=C(/C=C/C(C)=C/C=C/C(C)=C\C(=O)O)C(C)(C)CCC1 | 5.05% | –
CCc1cccc(C)c1N(C(=O)CS(=O)(=O)O)C(C)COC (stereo not given) | -0.162% | –
Oc1ccc(Cl)cc1C1CCCC1 | 4.87% | –
Cc1cc(F)ccc1-c1cc(N2CC[C@@H](O)[C@H]2CO)ncc1N(C)C(=O)C(C)(C)c1cc(C(F)(F)F)cc(C(F)(F)F)c1 | 0.326% | –
O=C1c2ccccc2C(=O)c2c(Cl)cccc21 | 0.0506% [at 26.5 µM] | –
Nc1ccc(Oc2cccc(Oc3ccc(N)cc3)c2)cc1 | 4.22% | –
CCN(CCC#N)c1ccc(N=Nc2ccc([N+](=O)[O-])cc2)cc1 | -0.248% | –
CC(C)=NNC(N)=S | -0.0261% | –
N#CCCOCCC#N | 0.362% | –
CCc1cccc(C)c1N(C(=O)C(=O)O)C(C)COC (stereo not given) | -0.35% | –
